Common to all, as to assay: NCI-60 one-dose screen, 48 h (100 = growth as untreated, 0 = no growth, -100 = all killed)
What all share (conditions): 10 µM unless noted

Assay [1] relates to HCT-15 colon.
Assay [2] relates to HT29 colon.
The subject of assay [3] is SNB-75 CNS.
The test system of assay [4] is SNB-19 CNS.
The test system of assay [5] is U251 CNS.
Assay [6] has as its system PC-3 prostate.
In assay [7] the test system is SK-MEL-5 melanoma.
Assay [8] relates to UACC-62 melanoma.
In assay [9] the test system is LOX IMVI melanoma.
Assay [10] relates to SK-MEL-28 melanoma.
Assay [11] deals with SK-MEL-2 melanoma.
The test system of assay [12] is EKVX NSCLC.
In assay [13] the test system is SN12C renal.
Assay [14] relates to UO-31 renal.
Assay [15] concerns TK-10 renal.
The subject of assay [16] is ACHN renal.
For assay [17], the system named is CAKI-1 renal.
Assay [18] deals with A498 renal.
The subject of assay [19] is CCRF-CEM leukemia.
The test system of assay [20] is MOLT-4 leukemia.

About 83,000 compounds went through this panel and 20% of them were active in at least one assay; those are over-represented in the sample as a whole.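 How to read the values: 0–100, growth inhibition (40 = 60% inhibited); 0, no net growth; -100 to 0, cell death (-40 = 40% of starting cells died; -100 = all dead).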 Values without a mark were called inactive. Activity calls are given as the source filed them. Rule for the calls: active = growth percent below 10; inactive = the rest.

On to `O=C(O)c1cn(C2CC2)c2cc(N3CCN(Cc4ccc5ccccc5c4O)CC3)c(F)cc2c1=O`, for which the growth in assay [1] was 9.69% (active); in assay [2], -32.4% (active); in assay [3], -14.4% (active); in assay [4], 78.3%; in assay [5], 45.8%; in [6] it was 39.3%. Further, the growth is 61.6% in [7]; 38.8% in assay [8]; 40.1% in assay [9]; 38.6% in assay [10]; 76.3% in assay [11]; 66.7% in [12]. Also, the growth was 32.5% in [13]; 42.2% in assay [14]; 67.7% in [15]; 59% in assay [16]; 15.2% in [17]; -7.61% (active) in assay [18]. Also, the values for the growth in assay [19] and in assay [20] were 68.2% and 39%, respectively.

Regarding `CN(/C(N)=N/N=C/c1c2ccccc2cc2ccccc12)C1CCCCC1`, the growth is 25.5% in assay [1]; 17.9% in assay [2]; 57.2% in [3]; 71.5% in assay [4]; 48.3% in [5]; 36.7% in [6]. The growth in assay [7] is 12.1%; in [8], 47.6%; in assay [9] it was 31.3%; in assay [10], 48.8%; in assay [11], 85.8%; in assay [12], 50.5%. Moreover, the growth in assay [13] was 54.7%; in assay [14] it was 33.5%; in [15] it was 59.3%; in [16], 52.7%; in [17], 46.5%; in [18] it was 50.3%. In addition, the growth in assay [19] is 29.1%; in [20], 14.2%.

For `CCOC(=O)C(=O)C(C(=O)OCC)c1ccccc1` (centres undefined), the growth in assay [1] is 108%; in assay [2], 116%; in assay [3], 107%; in [4], 103%; in assay [5] it was 112%; in assay [6], 101%. Besides, the growth in [7] was 106%; in [8], 109%; in assay [9], 106%; in [10], 109%; in assay [11], 101%; in [12] it was 103%. Moreover, the growth in assay [13] was 108%; in assay [14], 87.7%; in assay [15], 106%; in [16] it was 105%; in assay [17], 97.9%; in assay [18] it was 107%. Moreover, the values for the growth in assay [19] and in [20] were 90.4% and 90%, respectively.

`O=C(CN1C(=O)NC2NC(=O)NC21)N/N=C/c1ccccc1[N+](=O)[O-]` (centres undefined): the growth was 103% in assay [1]; 112% in [2]; 83.3% in assay [3]; 96.8% in assay [4]; 107% in assay [5]; 101% in assay [6]. The growth in assay [7] is 99.3%; in assay [8] it was 90.1%; in assay [9] it was 102%; in assay [10] it was 107%; in assay [11], 114%; in [12], 103%. Besides, the growth in assay [13] is 105%; in assay [14], 87.8%; in assay [15], 116%; in assay [16], 103%; in assay [17] it was 90.1%; in assay [18], 104%. In addition, the growth in assay [20] is 103%.

`Cn1c(=O)c2nc(/C=C/c3ccccc3)c(=O)[nH]c2n(C)c1=S`: the growth in assay [1] is 102%; in assay [2] it was 109%; in assay [3], 105%; in assay [4], 105%; in assay [5], 108%; in assay [6], 102%. For the same compound, the growth was 102% in [7]; 92.4% in assay [8]; 101% in assay [9]; 111% in [10]; 109% in assay [11]; 101% in [12]. The growth is 104% in [13]; 86.9% in [14]; 115% in assay [15]; 105% in [16]; 92.1% in assay [17]; 97.8% in assay [18]. In addition, the growth in assay [19] was 101%; in assay [20] it was 103%.

On to `CCOc1nc(-c2ccccc2)cc2c(O)c(C(=O)N/N=C/c3ccccc3)[nH]c(=O)c12`, for which the growth in assay [1] was 104%; in [2], 105%; in [3], 122%; in [4] it was 105%; in assay [5], 106%; in assay [6], 93.5%. Moreover, the growth was 102% in assay [7]; 103% in [8]; 109% in assay [9]; 114% in assay [10]; 36.5% in assay [11]; 96.1% in assay [12]. Also, the growth in assay [13] was 110%; in assay [14], 93.2%; in [15] it was 151%; in assay [16], 107%; in assay [17], 104%; in assay [18] it was 91.3%. The growth is 106% in assay [19] and 79.7% in assay [20].

Turning to `COC12C=C/C(=C(/C(=O)OCc3ccncn3)C(=O)CCCCCCCCC3(OC)C=C/C(=C(/C(=O)OCc4ccncn4)C(=O)CCCCCCCC1)O3)O2`, the growth was -28.5% (active) in [1]; 12.5% in [2]; 48.7% in assay [3]; 7.75% (active) in [4]; 0.453% (active) in assay [5]; -36.7% (active) in assay [6]. Moreover, the growth in [7] is -88.1% (active); in assay [8], -47.4% (active); in [9], -54.8% (active); in [10] it was -19.2% (active); in assay [11], 11.6%; in [12] it was -15.5% (active). Further, the growth is -10.7% (active) in [13]; -50.7% (active) in assay [14]; 9.83% (active) in assay [15]; -74.8% (active) in assay [16]; -28.4% (active) in assay [17]; -86.3% (active) in assay [18]. For the same compound, the growth in assay [19] is -15.2% (active); in [20] it was -7.71% (active).

Regarding `COc1cccc(/C=C2\COc3ccc(O)c(O)c3C2=O)c1`, the growth in [1] was 1.4% (active); in [2], 8.58% (active); in assay [3], 11.5%; in [4], 35.4%; in [5] it was 3% (active); in assay [6] it was -10.5% (active). Besides, the growth in [7] was 40.4%; in assay [8], -6.3% (active); in [9], -82.3% (active); in assay [10] it was 32.1%; in [11], 57.1%; in assay [12], 60.2%. The growth in assay [13] was -54.3% (active); in assay [14], -93.3% (active); in assay [15] it was 21.5%; in assay [16] it was -79.2% (active); in [17] it was 0.272% (active); in assay [18], 111%. For the same compound, the growth in assay [19] is 3.04% (active); in assay [20], 2.08% (active).

(Values after PubChem BioAssay (NCI).)
